Test results as given in PubChem BioAssay AID588511 (Johns Hopkins Ion Channel Center, 2011).
The whole screen tested about 310,000 compounds, of which about 3,600 (1.2%) were called active. The sample holds actives, similar compounds and a random draw of the others, so the mix is not that of the screen.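 Rule for the calls: active = ratio plate-corrected score three or more library SD toward inhibition, starting fluorescence score within five deviations; inactive = the rest.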

Target: Anoctamin-1 (Mus musculus) (UniProt Q8BHY3)
Sequence (Q8BHY3 whole entry, looked up): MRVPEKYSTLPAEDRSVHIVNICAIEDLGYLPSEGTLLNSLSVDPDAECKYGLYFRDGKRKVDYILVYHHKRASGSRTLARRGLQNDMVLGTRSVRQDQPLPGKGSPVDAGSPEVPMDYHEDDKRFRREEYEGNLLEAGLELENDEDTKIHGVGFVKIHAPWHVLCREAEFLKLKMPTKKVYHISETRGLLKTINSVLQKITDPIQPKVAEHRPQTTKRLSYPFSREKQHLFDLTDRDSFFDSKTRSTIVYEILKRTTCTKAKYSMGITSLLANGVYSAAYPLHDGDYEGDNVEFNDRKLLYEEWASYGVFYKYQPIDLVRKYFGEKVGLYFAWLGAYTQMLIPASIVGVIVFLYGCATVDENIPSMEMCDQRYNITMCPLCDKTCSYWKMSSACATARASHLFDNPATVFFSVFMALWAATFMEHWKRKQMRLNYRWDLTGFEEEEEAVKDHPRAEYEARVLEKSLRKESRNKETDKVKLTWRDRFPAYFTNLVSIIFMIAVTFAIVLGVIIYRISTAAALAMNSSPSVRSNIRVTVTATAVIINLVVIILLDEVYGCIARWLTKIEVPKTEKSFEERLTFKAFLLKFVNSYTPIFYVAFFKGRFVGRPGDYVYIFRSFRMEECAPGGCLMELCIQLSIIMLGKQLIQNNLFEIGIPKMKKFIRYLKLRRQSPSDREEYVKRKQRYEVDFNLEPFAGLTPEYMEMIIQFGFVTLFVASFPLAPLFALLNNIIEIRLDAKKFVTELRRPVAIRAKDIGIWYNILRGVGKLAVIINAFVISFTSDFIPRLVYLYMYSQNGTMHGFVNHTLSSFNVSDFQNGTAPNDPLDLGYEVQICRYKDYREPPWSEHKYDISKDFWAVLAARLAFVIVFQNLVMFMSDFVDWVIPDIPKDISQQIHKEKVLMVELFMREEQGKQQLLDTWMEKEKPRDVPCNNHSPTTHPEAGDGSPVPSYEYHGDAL
Assay: blockers of mouse ANO1 Ca-activated Cl channel – cell-based, HTS, primary screen (AID 588511);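 for normalized B-score (activity score, 25-100; higher = stronger inhibition): score derived from kinetic fluorescence span divided by baseline fluorescence per well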
Conditions: HEK293 TMEM16A/YFP iodide influx fluorescence, ionomycin; at 10 µM

Structure (SMILES)	normalized B-score (activity score, 25-100; higher = stronger inhibition)
CCCOc1ccc(-c2nc(N)n[nH]2)cc1	inactive
COc1cc(Cl)c(C)cc1NC(=O)CSc1nnc(-c2cccnc2)n1Cc1ccco1	inactive
COc1ccc(CCNC(=O)CS(=O)(=O)Cc2nc(-c3ccc(C)cc3)oc2C)cc1OC	inactive
CCOc1ccc(S(=O)(=O)N2CCN(C(=S)NCC3CCCO3)CC2)cc1 (centres undefined)	inactive
COCCn1c(=O)[nH]c(=O)c2cc(C(=O)c3cc(OC)ccc3O)cnc21	inactive
O=C(Nc1ccccc1F)c1ccccc1-c1ccccc1	inactive
Cc1ccc(N2CC(C(=O)N3CCC4(CC3)CC(=O)c3ccccc3O4)CC2=O)cc1C (centres undefined)	inactive
CCC(=O)Nc1ccc2nc(C)n(Cc3ccccc3Cl)c(=O)c2c1	100 (active)
COc1ccc(-n2ncc3c2CC(C)(C)CC3NC(=O)CCc2c(C)nn(C)c2C)cc1 (centres undefined)	inactive
CC(=O)Nc1ccc(NC(=O)CSc2nnnn2-c2ccccc2F)cc1	inactive
CC(=O)N1CCc2cc(S(=O)(=O)NC3CCCCC3)ccc21	inactive
CC(C)C[C@@H](COc1ccccc1)N1CCN(CC(C)C)CCC1=O	inactive
O=C(NC(=S)Nc1ccccc1C(=O)O)c1ccc(-c2ccc(Br)cc2)o1	100 (active)
Cc1oc(-c2ccccc2F)nc1CS(=O)CC(=O)NCCN1CCCCC1C (centres undefined)	inactive
CC(C)Nc1nnc(SCC(=O)/C=C2\N(C)c3ccccc3C2(C)C)s1	inactive
O=C(CCNC(=O)c1ccc(Br)cc1)NCCCc1ccccc1	inactive
S=C(NCCCc1ccccc1)Nc1ccc(Br)cc1	100 (active)
CC(NC(=O)CN1CCN(Cc2ccc(Cl)cc2)C1=O)c1ccc2c(c1)OCCO2 (centres undefined)	inactive
Cc1ccc(-c2nn(-c3ccc(F)cc3)cc2C(=O)NCC(c2cccs2)N2CCOCC2)cc1 (centres undefined)	inactive
O=C(Nc1ccnn1C1CCN(C/C=C/c2ccc(F)cc2)CC1)C1CCCC1	inactive
O=C(Cc1c(F)cccc1Cl)Nc1ccc(-n2cnnn2)cc1	inactive
NC(=O)c1c(NC(=O)c2ccccc2)sc2c1CCCC2	inactive
Cc1ccc(-c2csc(-c3cc(C)on3)n2)cc1	inactive
CCc1ccc[n+](-c2nc([O-])sc2C=O)c1	inactive
COc1ccc(CCNC(=O)C(=O)NCC2OCCN2S(=O)(=O)c2ccc(F)cc2)cc1OC (centres undefined)	inactive

Structure (SMILES)	normalized B-score (activity score, 25-100; higher = stronger inhibition)
O=C(/C=C/c1ccco1)NC(=S)N1CCCCC1	inactive
O=C(Nc1ccccc1)Nc1nnc(COc2ccccc2F)s1	inactive
CC(C)(C)C(=O)/C(C#N)=C/c1ccc(O)cc1	25 (active)
O=C(NCCC1CCCCN1S(=O)(=O)c1ccccc1)C(=O)NCC1CCCO1 (centres undefined)	inactive
O=C(O)c1ccc(NC(=O)C2CCCCC2)cc1	100 (active)
NS(=O)(=O)c1ccc(CCNC(=O)c2ccc(Cl)cc2[N+](=O)[O-])cc1	inactive
Cc1cc(C)cc(OCC(=O)Nc2nc3ccc([N+](=O)[O-])cc3s2)c1	100 (active)
COc1ccc(C(=O)NNC(=S)NC(=O)c2ccccc2)cc1	inactive
CN(C)/N=C/c1cc(Cl)cc([N+](=O)[O-])c1O	inactive
CCC(=O)N1CCCc2ccccc21	inactive
COc1ccc(CN2CN(C3CCCC3)CSC2=S)cc1	inactive
Cn1cc(C(=O)c2ccc(Cl)cc2Cl)cc1C(=O)NN	inactive
Cc1cnc(NC(=O)c2ccccn2)s1	inactive
CSc1ccccc1OCc1cc(C(=O)N2C[C@H]3CC[C@H]2C3)no1	inactive
COc1cccc(-c2nnc(NC(=O)c3ccc(S(=O)(=O)N(CC(C)C)CC(C)C)cc3)o2)c1	100 (active)
CC(C)(C)c1cc(NC(=O)NN2CCOCC2)nn1-c1c(Cl)cc(Cl)cc1Cl	inactive
CCC(C)(C)c1ccc(OCC(=O)N(C)C)c(C(C)(C)CC)c1	100 (active)
O=C(C1CCN(Cc2ccc(Cl)cc2)CC1)N1CCN(Cc2ccc3c(c2)OCO3)CC1	inactive
O=C(CCN1C(=O)c2ccccc2C1=O)C1=NN[C@@H]2C(=O)N(c3ccc(F)cc3)C(=O)[C@H]12	inactive
CCC1CCCCN1C(=S)Nc1ccc(SC(F)F)cc1 (centres undefined)	inactive
Cc1ccc(NC(=O)CSc2nn3c(=O)c(C)nnc3s2)cc1Cl	inactive
COc1ccc(C(=O)CCC(=O)Nc2ccc(Cl)cc2)cc1	inactive
Fc1cc(F)c2nc(N3CCOCC3)sc2c1	inactive
CCN(C(=O)Cc1nc(N)n[nH]1)C1(C(=O)Nc2ccccc2)CCCCC1	inactive
CCc1c(C)nc(SCC(=O)NC2CCCC2)[nH]c1=O	inactive

Structure (SMILES)	normalized B-score (activity score, 25-100; higher = stronger inhibition)
CC(C)OCCCNc1ncnc2c1[nH]c1ccc(F)cc12	100 (active)
O=C(NCCc1c[nH]c2ccc(Cl)cc12)c1ccc([N+](=O)[O-])cc1	inactive
O=C1CC(N2CCN(C(c3ccccc3)c3ccccc3)CC2)C(=O)N1 (centres undefined)	inactive
O=C(CSc1nc(-c2ccccc2)cs1)Nc1cccc([N+](=O)[O-])c1	100 (active)
S=C(NCc1cccs1)Nc1ccc(Cl)cc1	25 (active)
CSc1cccc(NC(=S)N(C(C)C)C(C)c2ccccn2)c1 (centres undefined)	25 (active)
CSc1nnc2c(n1)OC(c1ccsc1)N(C(C)=O)c1ccccc1-2 (centres undefined)	100 (active)
CN(C)c1cc(-c2ccc(F)cc2)oc(=O)c1Cl	inactive
Cc1ccc(S(=O)(=O)NC(=O)Nc2nc(-c3ccc(F)c(F)c3)cs2)cc1	inactive
Cc1occc(=O)c1OCc1ccc(F)cc1	inactive
Cc1ccccc1NC(=O)Nc1ccccc1N1CCCCC1	inactive
CSCc1ccc(C(=O)Nc2cc(C)cc(C)c2)cc1	inactive
Cc1cc(=O)oc2cc(OCC3CC(c4ccccc4Cl)=NO3)ccc12 (centres undefined)	inactive
COc1cc(CC(=O)Nc2nc(-c3ccc(F)c(F)c3)cs2)cc(OC)c1OC	25 (active)
O=C(c1ccc(=O)oc1)N1CCC(C(O)(c2ccccc2)c2ccccc2)CC1	inactive
COc1ccc(CNC(=O)CN(Cc2ccccc2Cl)C(=O)c2csnn2)cc1	inactive
O=C(Nc1ccc(C(=O)NCc2ccccc2Cl)cc1)C1=CSCCO1	inactive
NC(=O)c1c(Nc2nc3c(F)cccc3s2)sc2c1CCCC2	25 (active)
O=C(O)c1ccccc1NC(=O)c1ccccc1-c1ccccc1C(=O)O	inactive
O=C(Nc1cccc(S(=O)(=O)N2CCCCC2)c1)c1ccc2c(c1)OCO2	inactive
COc1ccc(NCc2nnc(SCc3ccccc3)n2-c2ccc(OC)cc2)cc1	inactive
Cc1ccc(NC(=O)C2CC2c2ccccc2)cc1 (centres undefined)	inactive
CCc1ccc(C2C(C#N)=C(N)N(N3CCOCC3)C3=C2C(=O)CC(C)(C)C3)s1 (centres undefined)	inactive
O=C1CCC(=O)N(O)CCCCCNC(=O)CCC(=O)N(O)CCCCCNC(=O)CCC(=O)N(O)CCCCCN1	inactive
CCCCn1c(N)c(N(CC(C)C)C(=O)CN(C)S(=O)(=O)c2ccc(F)cc2)c(=O)[nH]c1=O	inactive

Structure (SMILES)	normalized B-score (activity score, 25-100; higher = stronger inhibition)
O=C(N1CCCCC1)N1CCN(C(=O)N2CCCCC2)CC1	inactive
CCCCC(=O)NNC(=S)NC(=O)C(c1ccccc1)c1ccccc1	25 (active)
Cc1cccc2c1cnn2C(=O)CCC(=O)NC1CCCCC1	inactive
Cc1ccc2c(c1)N(CC(=O)N1CCCC(C)C1)C(=O)CO2 (centres undefined)	inactive
O=C(CCN1C(=O)C2CCCCC2C1=O)Nc1ccc(OC(F)F)cc1 (centres undefined)	inactive
COC(=O)c1ccc(NC(=O)c2ccccc2NS(=O)(=O)c2ccccc2)cc1	100 (active)
CC(=O)c1cccc(OCc2cc(C(=O)NC(C)Cc3cccnc3)no2)c1 (centres undefined)	inactive
S=C(NCc1ccco1)Nc1ccc2c(c1)OCCO2	inactive
CCCn1c(C(C)Nc2nc(-c3ccc(C)cc3)cs2)nc2cc(Cl)c(N3CCCCC3)cc21 (centres undefined)	inactive
O=S(=O)(c1ccc(Br)cc1)c1nc(-c2ccccc2)oc1NCc1cccnc1	inactive
Cc1cccc(N)c1SC1CCCCC1O (centres undefined)	inactive
Cc1ccc(NC(=O)C(C)c2cccc(C(=O)c3ccccc3)c2)cc1 (centres undefined)	100 (active)
Cc1[nH]n(-c2ccccc2)c(=O)c1/C=N/NC(=O)c1ccoc1C	inactive
O=C(NC(=S)Nc1ccc(Cl)c(C(=O)O)c1)c1cncc(Br)c1	inactive
CCSc1nsc(NC(=O)Nc2cccc(C(C)=O)c2)n1	inactive
C=CCSc1nsc(NC(=O)Nc2cccc(C(C)=O)c2)n1	100 (active)
CS(=O)(=O)N(CC(=O)N1CCN(c2cccc(Cl)c2)CC1)c1ccccc1	inactive
O=C(COC(=O)c1ncc(Cl)c(Cl)c1Cl)NNC(=O)c1ccccc1	inactive
CCOc1ccc2nc(NC(=O)c3cc([N+](=O)[O-])ccc3N3CCOCC3)sc2c1	inactive
CCOC(=O)Cc1csc(NC(=O)CSc2nnc(-c3cccnc3)n2Cc2ccco2)n1	100 (active)
CC(=O)Nc1c2c(nn1-c1ccc(C)cc1C)CS(=O)C2 (centres undefined)	inactive
O=C(Cc1ccccn1)c1ccc(O)cc1O	inactive
Cc1ccc(OCc2nc3ccccc3n2C)cc1	inactive
CC(=O)N1c2ccc(S(=O)(=O)N3CCCC(C(=O)Nc4cccc(Cl)c4)C3)cc2CC1C (centres undefined)	inactive
